From PubChem BioAssay
Sampled rows, rich in hits. Any-hit rate of the full collection: about 6.1%.
D1 PAM = Potentiators of Human D1 Dopamine Receptor: qHTS; potentiation, % at 10 µM; HEK293 TREx D1 cells, calcium flux, dopamine EC20 potentiation; D(1A) dopamine receptor (Homo sapiens), P21728; 360,000 tested, 0.036% active; in the data active means potentiation above about 30%; further: 0% is about no effect
Target sequence (P21728 whole entry, looked up): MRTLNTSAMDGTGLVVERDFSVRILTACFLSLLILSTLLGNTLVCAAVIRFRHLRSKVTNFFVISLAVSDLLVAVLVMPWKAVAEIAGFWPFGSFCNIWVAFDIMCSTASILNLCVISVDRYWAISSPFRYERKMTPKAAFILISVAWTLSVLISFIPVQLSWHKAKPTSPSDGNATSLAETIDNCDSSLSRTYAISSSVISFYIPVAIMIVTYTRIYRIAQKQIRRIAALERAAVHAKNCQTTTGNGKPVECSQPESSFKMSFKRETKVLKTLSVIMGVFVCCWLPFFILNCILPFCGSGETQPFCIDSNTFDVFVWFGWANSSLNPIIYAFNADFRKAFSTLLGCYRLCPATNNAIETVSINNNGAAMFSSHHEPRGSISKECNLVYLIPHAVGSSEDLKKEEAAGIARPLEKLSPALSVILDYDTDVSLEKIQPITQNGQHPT
D1 ag = Allosteric Agonists of the Human D1 Dopamine Receptor: qHTS; D(1A) dopamine receptor (Homo sapiens), P21728; HEK293 T-REx D1 cells, calcium flux, agonist mode; activation, % at 2 µM; 360,000 tested, 1% active; in the data active means activation above about 30%; further: 0% is about no effect
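Agonism was scored from calcium flux recorded over 180 s (1 read/s) after pintool compound addition, following a 10-cycle baseline. Cells were inducible force-coupled HEK293 TREx D1, plated overnight at 30 C and loaded with no-wash calcium dye.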
DRD3 antagonist = qHTS of D3 Dopamine Receptor Antagonist: qHTS | 360,000 tested, 2.5% active | max response, negative = inhibition, % | D(3) dopamine receptor (Homo sapiens), P35462 | AID 652054, 2013 | D3R cells, DiscoveRx beta-arrestin luminescence, antagonist mode; stronger effect = lower value; in the data active means max response below about -50%; inconclusive means no clear call, values can overlap the other calls; further: on the % scale 0 is the no-effect control and ±100 the full control effect
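Cells plated overnight at 1500 cells/well, then exposed to library compounds with dopamine controls for 90 minutes at 37 degrees C. DiscoveRx reagent added for 30–60 minutes at room temperature; luminescence read, quantitative HTS format.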
D1 antag = Antagonist of Human D 1 Dopamine Receptor: qHTS. D(1A) dopamine receptor (Homo sapiens), P21728. HEK293 TREx D1 cells, calcium flux, dopamine EC80; stronger effect = lower value. activity change, negative = inhibition, % at 10 µM. 360,000 tested, 3.2% active. AID 504652, 2011; in the data active means activity change below about -30%; further: on the % scale 0 is the no-effect control and ±100 the full control effect
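Tetracycline-induced HEK293 Trex D1 cells, force-coupled to calcium, dye-loaded; compounds added and read 180 s, then EC80 dopamine added and calcium flux tracked kinetically another 180 s.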
DRD3 agonist = qHTS of D3 Dopamine Receptor Agonist: qHTS; D(3) dopamine receptor (Homo sapiens), P35462; D3R DiscoveRx beta-arrestin cells, luminescence, 90 min; max activation, %; 410,000 tested, 0.58% active; in the data active means max activation above about 30%; further: 0% is about no effect
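Cells at 1500/well, incubated overnight, then treated with pinned compounds (dopamine as control) for 90 min at 37 degrees C. DiscoveRx reagent added for 30 - 60 minutes at room temperature; luminescence read.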
An asterisk follows results filed as active; ? = inconclusive; . = no result given.

SMILES	D1 PAM	D1 ag	DRD3 antagonist	D1 antag	DRD3 agonist
CC1=CC(=O)C=C(C)C1=NOc1ccccc1[N+](=O)[O-]	-2	0	-1	-66*	1
CCCn1nc(C(=O)Nc2cccc(S(=O)(=O)N3CCOCC3)c2)c2ccccc2c1=O	.	.	23	.	-2
CCOc1ccc(NC(=O)[C@H]2O[C@@H]3OC(C)(C)O[C@@H]3[C@H]3OC(C)(C)O[C@H]32)cc1	0	0	.	-5	-7
CN1C(=O)/C(=C2\SC(N3CCCCCC3)=NC2=O)c2ccccc21	-3	1	-67*	10	2
O=C(CCCOc1ccc(Cl)cc1Cl)Nc1ccccc1C(=O)O	-2	1	21	-10	6
FC(F)(F)c1cccc(Sc2nc(-c3ccccc3)nnc2C(F)(F)F)c1	2	6	-61*	1	-8
COC(/C(=N/O)c1ccc(Cl)cc1)c1ccccc1 (centres undefined)	-2	8	-3	-38*	-12
CC(=NNC1=NCCN1)c1cn(C2=NCCN2)nc1C	.	.	-50*	.	-5
O=[N+]([O-])c1cccc(/C=N\N=C2c3ccccc3-c3ccccc32)c1O	5	-1	-74*	-21	-13
CCN(c1ccccc1)S(=O)(=O)c1ccc(C(=O)N(CCCN(C)C)c2nc3c(C)cccc3s2)cc1	1	11	-19	23	-19
CCN(CC)S(=O)(=O)c1cc(C(=O)N(C)CC(=O)Nc2ccc(Cl)cc2)ccc1Cl	-4	5	?	-33*	-29
CCN(CC)CC(O)CN1c2ccccc2Sc2ccccc21 (centres undefined)	-7	11	-26	-26	-20
CCN(C(=O)c1cc(S(=O)(=O)N2CCCC2)cn1C)c1ccc(OC)cc1	-1	4	.	2	2
CC(C)(C)OC(=O)C[C@@H]1C/C=C\C[C@@H](CC(=O)N(CCO)Cc2ccccc2)C(=O)N[C@@H](c2ccccc2)COC1=O	.	.	-21	.	-5
N#CC(C#N)=C1C=CC=CN1/C(=C\c1ccco1)C(=O)c1ccc(Cl)cc1	-11	3	-108*	-52*	-6
CC(=O)Nc1cccc(C(=O)OCc2ccc(C(=O)Oc3ccc(Cl)cc3)cc2)c1	-7	9	16	-32*	6
O=C(NC1CC2CCC(C1)N2Cc1ccco1)c1ccccc1 (centres undefined)	-25	2	-69*	-40*	-3
CN(Cc1ccccc1)C(=O)c1[nH]cnc1C(=O)NCc1ccc(CNC(=O)OC(C)(C)C)cc1	1	-3	78	.	70*
CCN(CC)Cc1c(C)[nH]c2ccc(NC(C)=O)cc2c1=O	.	.	26	.	1
COc1cc(CNC(=O)Nc2nc(C(N)Cc3ccc(Cl)cc3)cs2)cc(OC)c1OC (centres undefined)	.	.	7	.	2
O=C(O)/C=C\C(=O)Nc1ccc(Oc2ccccc2)cc1	-6	0	25	-63*	2
Cc1[nH]c2ccccc2c1/C=N/n1cnnc1	-8	2	6	-7	3
COc1ccc(Nc2nc(NCc3ccco3)nc(N/N=C/c3ccccc3)n2)cc1	4	0	-51*	16	-6
Cc1ccc(NC(=O)CS(=O)CC(=O)N(CC(=O)NC(C)(C)C)c2cccc(C)c2C)cc1 (centres undefined)	-4	-1	2	-13	32*
C[C@H]1CN([C@@H](C)CO)C(=O)c2cccc(NS(=O)(=O)c3ccc(Cl)cc3)c2O[C@@H]1CN(C)CC1CCCCC1	.	.	8	.	3
SMILES	D1 PAM	D1 ag	DRD3 antagonist	D1 antag	DRD3 agonist
Cc1ccc(N=Cc2cc(Cc3ccccc3Cl)cc([N+](=O)[O-])c2O)c(O)c1	5	25	-74*	-11	-9
c1ccc(C2(Cn3ccc4ccccc43)OCCO2)cc1	-6	1	27	-5	71*
Cn1ncc(Cl)c1C(=O)N/N=C/c1ccccn1	-1	5	10	16	7
Cc1ccccc1N1C(S)=C(C#N)C(=O)NC1c1cccs1 (centres undefined)	1	0	-73*	-5	-2
Cc1ccc2c(CC(=O)Nc3c(C)n(C)n(-c4ccccc4)c3=O)coc2c1	-3	0	-6	-80*	-8
CCN1CCN(c2ccc(S(=O)(=O)N3CCCCC3)cc2NC(=O)c2ccc(C)o2)CC1	2	0	-8	-48*	-1
Cc1ccc(/C=C/S(=O)(=O)NCC(=O)OCC(=O)Nc2ccc(C(N)=O)cc2)cc1	-2	3	16	-17	1
Cc1ccc(-c2ccc(=O)n(CC(=O)NCCCN3CCCCC3C)n2)cc1 (centres undefined)	-5	2	0	-25	-13
Cc1cc(C(=O)Nc2cccc([N+](=O)[O-])c2C)cs1	-6	1	-25	4	-16
CSCC(C)N1CCC(Oc2cccc(C(=O)NCc3ccccn3)c2)CC1 (centres undefined)	-11	4	-3	-63*	-2
CCS(=O)(=O)N1CCC(C(=O)NCc2ccccc2OC)CC1	-2	-1	2	-43*	8
CC1(C)S[C@@H]2[C@H](NC(=O)C(C(=O)O)c3ccsc3)C(=O)N2[C@H]1C(=O)O (some centres undefined)	.	.	.	.	4
CN(C)c1ccc2c(c1)OC(N)=C(C#N)C2c1cccc(F)c1 (centres undefined)	-4	75*	20	-20	0
CCN(CC)CCCNC(=O)CN1C(=O)CCn2nc(-c3cn(C)c4ccccc34)cc21	4	2	.	9	-7
O=C(NCCN1C(=O)S/C(=C\c2ccc(F)cc2)C1=O)C1CCN(S(=O)(=O)c2cccs2)CC1	-3	15	-2	-15	-14
COc1ccc(/C=N/n2c(N)nc3ccccc32)cc1OC	-6	2	-1	-2	5
O=C(COC(=O)c1nc(-c2ccccc2)n(-c2cccc(C(F)(F)F)c2)n1)NCc1cccs1	-5	6	-11	-7	-5
CCN(CC)C(=O)COc1ccc(/C(C)=N/NC(=O)c2ccccc2O)cc1	-4	2	-5	-51*	2
Cc1ccc(-c2c(C(=O)N/N=C/c3ccoc3)nnn2-c2nonc2N)cc1	1	44*	-14	58	-1
CCCOc1ccc(CCC(=O)N/N=C/c2ccco2)cc1	-4	2	9	-14	7
Brc1ccccc1CN1CCN(Cc2c[nH]c3ccccc23)CC1	.	.	-80*	.	-14
CC(=O)c1ccc(NC(=O)C2=CC(c3ccc(C)cc3)=NS(=O)(=O)N2C)cc1	-1	1	.	-46*	-5
COc1ccc(Br)cc1Cn1nnc(C(=O)Nc2cccc(SC)c2)c1N	-2	12	.	22	-6
CSc1cccc(NC(=O)C2CCN(S(=O)(=O)c3ccc4c(c3)CCCN4C(=O)C3CCC3)CC2)c1	-4	3	.	-48*	23
O=C(COC(=O)CCC(=O)c1ccc(F)cc1)NCc1ccccc1Cl	.	.	0	.	0
